Assay results from PubChem BioAssay (NCATS).
Results filed as inconclusive are left out. A call without a number means that no potency is given here. Activity calls are given as the source filed them. Unless noted, calls come from the whole dose curve; as a rule, active = well fitted curve in the direction sought with a large enough effect; inconclusive = small, poorly fitted or top-dose-only effect, or another doubt; inactive = no such curve, though single readings can be large; an effect the other way counts as inactive or inconclusive.

What was measured:
[1] = system: Zika virus NS2B-NS3 protease (unlinked complex); assay: Primary screen GU Rhodamine qHTS for Zika virus inhibitors: Unlinked NS2B-NS3 protease assay (AID 1347159); note: nearly all actives have a fitted effect of over 60% in size
In short: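 Noncovalent NS2B hydrophilic domain–NS3 protease domain complex (25 nM) preincubated 15 min at room temperature with compounds (up to 114 microM) in 10 mM Tris-HCl pH 8.0, 0.01% Tween 20; 1.5 microM Rhodamine110 substrate added, fluorescence change over 15 min fitted to Hill equation.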

[2] = biological target: Calcium and integrin-binding protein 1 (Homo sapiens) (UniProt Q99828); assay: Primary qHTS for Identification of Calcium Integrin Binding Protein 1 (CIB1) Competitor (AID 1508620);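 note: GST tagged CIB1 binding a fluorescein labelled alphaIIb integrin peptide tracer; top concentration of the series differs between compounds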
Calcium and integrin-binding protein 1 (Homo sapiens), sequence (Q99828 whole entry, looked up): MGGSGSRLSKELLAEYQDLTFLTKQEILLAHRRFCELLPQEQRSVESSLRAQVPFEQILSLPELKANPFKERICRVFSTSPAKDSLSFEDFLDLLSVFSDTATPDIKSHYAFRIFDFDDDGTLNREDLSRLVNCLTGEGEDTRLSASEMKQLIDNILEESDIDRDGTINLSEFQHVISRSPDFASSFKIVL
In short: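 CIB1-GST (1 uM final) and compound incubated 15 min at room temperature before adding FITC-alphaIIb peptide tracer (100 nM final). Competition for binding read by fluorescence polarization (ex 480, em 540) after another 15 min at room temperature.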

[3] = Cytotoxicity counterscreen for inhibitors of SARS-CoV-2 cell entry (AID 1645845; calls by dose curve; note: potency is the fitted concentration of half-maximal effect; nearly all actives have a fitted effect of over 50% in size)
In short: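 48 h compound treatment (after 1 h preincubation), HEK293-ACE2 cells, 37 C/5% CO2; ATP luminescence endpoint; normalized to cell wells and media blanks.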

[4] = Primary qHTS to identify inhibitors of SARS-CoV-2 cell entry (AID 1645846; calls by dose curve; note: potency is the fitted concentration of half-maximal effect; nearly all actives have a fitted effect of over 45% in size); details: activity change, negative = inhibition: at 57.1 µM (top of the series) unless noted
In short: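 Data are normalized to wells receiving SARS-CoV-2-S pseudoparticles and those given bald particles. Entry signal was luciferase luminescence in stable hACE2 Expi293F cells, 48 hr post-infection, after 1 hr compound pretreatment.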

[5] = qHTS drug screen for cell cycle checkpoint inhibitors in PARPi-resistant BRCA-mutant ovarian cancer cell lines. (AID 1963452; calls by dose curve); details: PEO1/OlaR viability, CellTiter-Glo luminescence, 96 h, stronger effect = lower value
In short: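 PEO1, PEO4 and PEO1/OlaR ovarian cancer cells, 600 per well, exposed 96 h at 37C to a dilution series. Viability read by CellTiter-Glo luminescence, normalized to DMSO and empty wells; activity summarized as Z-AUC.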

HeLa = assay: Primary qHTS to identify gynecologic anti-cancer compounds using libraries of approved drugs and bioactive compounds (AID 1345084); details: Gynecologic cancer cell panel viability, ATPlite luminescence, 48 h; series mostly up to 57.5 µM; note: nearly all actives have a fitted effect of over 55% in size; note: potency is the fitted concentration of half-maximal effect
In short: (§1)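 Luminescence from the ATPlite ATP-monitoring reagent indicates viable cell number; lower signal means cytotoxicity. Cells received compound 16 h after seeding and were exposed for 48 h across five concentrations.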

JEG-3 = assay: as above; details: Gynecologic cancer cell panel viability, ATPlite luminescence, 48 h; series mostly up to 57.5 µM
In short: as §1

SKOV3 = assay: as above; details: Gynecologic cancer cell panel viability, ATPlite luminescence, 48 h; series mostly up to 57.5 µM
In short: as §1

[6] = Primary redox qHTS assay for identification of artifact compounds. (AID 1845223)
In short: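 Amplex Red (25 uM) and HRP (250 mU/mL) in HBSS, with compounds for 15 min, then 250 uM DTT for 30 min, room temperature, dark. Fluorescence 525/598 nm read; normalized to DMSO and 10 uM DA3003; Hill fit.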

CAOV3 = assay: Primary qHTS to identify gynecologic anti-cancer compounds using libraries of approved drugs and bioactive compounds (AID 1345084); details: Gynecologic cancer cell panel viability, ATPlite luminescence, 48 h; series mostly up to 57.5 µM; note: nearly all actives have a fitted effect of over 55% in size; note: potency is the fitted concentration of half-maximal effect
In short: as §1

[7] = P-glycoprotein substrates identified in KB-3-1 adenocarcinoma cell line, qHTS therapeutic library screen (AID 1346986); note: nearly all actives have a fitted effect of over 60% in size
In short: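 Cells seeded 500/well in DMEM/10% FCS; compounds pinned in dose-response; 72 h incubation; CellTiter-Glo added, 5 min, luminescence. KB-8-5-11 run ±tariquidar to test reversal of P-gp resistance.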

[8] = P-glycoprotein substrates identified in KB-8-5-11 adenocarcinoma cell line, qHTS therapeutic library screen (AID 1346987); note: nearly all actives have a fitted effect of over 65% in size; note: potency is the fitted concentration of half-maximal effect
In short: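 Steps: plate 500 KB-8-5-11 cells/well in DMEM + 10% FCS (colchicine removed); pin compounds in dose-response; incubate 72 h, 37 degree C, 5% CO2; add CellTiter-Glo, 5 min; read luminescence.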

[9] = system: Zika virus NS2B-NS3 protease (linked construct); assay: Primary screen NINDS Rhodamine qHTS for Zika virus inhibitors (AID 1347160); note: nearly all actives have a fitted effect of over 55% in size
In short: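 Purified linked NS2B-NS3 protease (NS2B hydrophilic domain joined to NS3 protease by flexible linker), 25 nM in 10 mM Tris-HCl pH 8.0, 0.01% Tween 20. Compounds titrated, 15 min preincubation at room temperature; 1.5 microM Rhodamine110 substrate, FITC fluorescence change over 15 min.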

[10] = biological target: Catechol O-methyltransferase (Homo sapiens) (UniProt P21964); assay: Confirmatory Screen for Target Class Profiling of Small Molecule Inhibitors of Methyltransferases (AID 1745852); details: MTase-Glo luminescence, SAH detection, recombinant enzyme; measured here: COMT max response; stronger effect = lower value
Catechol O-methyltransferase (Homo sapiens), sequence (P21964 whole entry, looked up): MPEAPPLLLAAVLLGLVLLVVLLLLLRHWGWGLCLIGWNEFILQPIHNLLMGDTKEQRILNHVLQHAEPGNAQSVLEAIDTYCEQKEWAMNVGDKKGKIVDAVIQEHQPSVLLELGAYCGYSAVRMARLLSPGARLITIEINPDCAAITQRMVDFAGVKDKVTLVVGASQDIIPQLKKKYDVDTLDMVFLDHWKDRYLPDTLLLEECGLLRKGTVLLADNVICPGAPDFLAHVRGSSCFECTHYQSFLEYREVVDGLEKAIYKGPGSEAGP

[11] = biological target: Guanidinoacetate N-methyltransferase (Homo sapiens) (UniProt Q14353); assay: as above; details: activity change, negative = inhibition: at 57.3 µM (top of the series) unless noted
[12] = biological target: Nicotinamide N-methyltransferase (Homo sapiens) (UniProt P40261); assay: as above; details: MTase-Glo luminescence, SAH detection, recombinant enzyme; measured here: NNMT max response; stronger effect = lower value
Nicotinamide N-methyltransferase (Homo sapiens), sequence (P40261 whole entry, looked up): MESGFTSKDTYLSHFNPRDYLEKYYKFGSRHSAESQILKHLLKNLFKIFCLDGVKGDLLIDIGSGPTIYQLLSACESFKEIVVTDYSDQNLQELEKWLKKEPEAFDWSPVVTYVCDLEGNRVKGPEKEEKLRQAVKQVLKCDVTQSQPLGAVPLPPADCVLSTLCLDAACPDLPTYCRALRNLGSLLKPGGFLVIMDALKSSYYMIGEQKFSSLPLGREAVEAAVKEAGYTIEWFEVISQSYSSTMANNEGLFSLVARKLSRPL

Q: With C[C@@H]1CN(Cc2ccc(F)cc2)CCN1C(=O)COc1ccc(Cl)cc1NC(N)=O as the compound, how does the Potency [1] read?
A: Its Potency is “inactive”.

Q: And the Potency [2]?
A: The Potency was “inactive”.

Q: What about the Potency [3] of the same compound?
A: Its Potency is 2.51 µM (active).

Q: And the Potency [4]?
A: The Potency was 2.51 µM (active).

Q: What about the Z-AUC [5] of the same compound?
A: The Z-AUC was -0.0879 (inactive).

Q: And the Z-AUC ([5]; measured here: PEO1 parental Z-AUC)?
A: Its Z-AUC is -1.28.

Q: And the Z-AUC ([5]; measured here: PEO4 Z-AUC)?
A: The Z-AUC was 0.406.

Q: And the Potency (HeLa)?
A: The Potency was “inactive”.

Q: And the Potency (JEG-3)?
A: Its Potency is “inactive”.

Q: And the Potency (SKOV3)?
A: Its Potency is 3.16 µM (active).

Q: What does the source list for C[C@@]1(CO)[C@H](O)CC[C@@]2(C)[C@H]1CC[C@H]1C[C@@H]3C[C@@]12CC[C@]3(O)CO?
A: Potency [2]: inactive; Potency [6]: inactive; Potency (CAOV3): inactive; Potency (HeLa): inactive; Potency (JEG-3): inactive

Q: For C=C(CO)C(=O)O[C@H]1CC(=C)[C@@H]2C[C@H](O)C(=C)[C@@H]2[C@H]2OC(=O)C(=C)[C@@H]21, which Potency [7] is on record?
A: Its Potency is “inactive”.

Q: And the Potency [8]?
A: The Potency was “inactive”.

Q: And the Potency [9]?
A: Its Potency is “inactive”.

Q: And the Potency [2]?
A: Its Potency is “inactive”.

Q: What about the activity [10] of the same compound?
A: The activity was -80.9%.

Q: What about the activity change, negative = inhibition [11] of the same compound?
A: Its activity change, negative = inhibition is -4.37%.

Q: What about the activity [12] of the same compound?
A: Its activity is -6.26%.

Q: What about the Potency [6] of the same compound?
A: Its Potency is “inactive”.

Q: And the Potency (CAOV3)?
A: The Potency was “inactive”.

Q: What about the Potency (HeLa) of the same compound?
A: The Potency was “inactive”.

Q: And the Potency (JEG-3)?
A: The Potency was “inactive”.

Q: And the Potency (SKOV3)?
A: The Potency was “inactive”.

Q: Which Potency [8] does the source give for C[C@@H]1C[C@@H](O)[C@]2(O)O[C@@H]3C[C@@]4(C=O)C(CC[C@@H]5C4CC[C@]4(C)[C@@H](C6=CC(=O)OC6)CC[C@]54O)C[C@H]3O[C@@H]2O1 (stereo partly drawn) here?
A: The Potency was 0.0632 µM (active).

Q: And the Potency [1]?
A: The Potency was “inactive”.

Q: And the Potency [9]?
A: Its Potency is “inactive”.

Q: And the Potency [2]?
A: The Potency was “inactive”.

Q: What about the Potency [6] of the same compound?
A: The Potency was “inactive”.

Q: What about the Potency (JEG-3) of the same compound?
A: The Potency was “inactive”.

Q: Which results are given for C[C@]12CC[C@H](O)C[C@H]1CC[C@@H]1[C@@H]2[C@H](O)C(=O)[C@]2(C)[C@@H](c3ccc(=O)oc3)CC[C@]12O?
A: Potency [8]: 0.0259 µM (active); Potency [1]: inactive; Potency [9]: inactive; Potency [2]: inactive; Potency [6]: inactive

Q: With CC1=C[C@H]2O[C@@H]3[C@H](O)[C@@H](O)[C@](C)([C@@]2(CO)C[C@@H]1O)[C@]31CO1 as the compound, how does the Potency [1] read?
A: The Potency was “inactive”.

Q: And the Potency [9]?
A: The Potency was “inactive”.

Q: And the Potency [6]?
A: The Potency was “inactive”.

Q: And the Potency (CAOV3)?
A: Its Potency is 11.2 µM (active).

Q: And the Potency (HeLa)?
A: Its Potency is 12.6 µM (active).
